Laboratory results: PubChem BioAssay AID488969 (Vanderbilt High Throughput Screening Facility, 2010)
Over roughly 110,000 compounds, “z-score” has its median near -0.1; the highest 2% begin near 2. Shown is part of a subset that was picked to be rich in the highest values. The source made the active and inactive calls.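 Rule for the calls: active = z-score in the third read window above 3 or below -3; inactive = the rest.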

What follows are molecules tested against Metabotropic glutamate receptor 8 (Rattus norvegicus) (UniProt P70579) (assay: rat mGluR8 modulators via GIRK flux, primary screen, cell-based, thallium flux, HTS (AID 488969)). Conditions: HEK293 rat mGluR8, GIRK (G protein-gated inwardly rectifying potassium channel) thallium flux, FluoZin2; at 10 µM; stronger effect = higher value; submaximal glutamate (EC20) added with thallium.
Sequence of Metabotropic glutamate receptor 8 (Rattus norvegicus) (P70579 whole entry, looked up): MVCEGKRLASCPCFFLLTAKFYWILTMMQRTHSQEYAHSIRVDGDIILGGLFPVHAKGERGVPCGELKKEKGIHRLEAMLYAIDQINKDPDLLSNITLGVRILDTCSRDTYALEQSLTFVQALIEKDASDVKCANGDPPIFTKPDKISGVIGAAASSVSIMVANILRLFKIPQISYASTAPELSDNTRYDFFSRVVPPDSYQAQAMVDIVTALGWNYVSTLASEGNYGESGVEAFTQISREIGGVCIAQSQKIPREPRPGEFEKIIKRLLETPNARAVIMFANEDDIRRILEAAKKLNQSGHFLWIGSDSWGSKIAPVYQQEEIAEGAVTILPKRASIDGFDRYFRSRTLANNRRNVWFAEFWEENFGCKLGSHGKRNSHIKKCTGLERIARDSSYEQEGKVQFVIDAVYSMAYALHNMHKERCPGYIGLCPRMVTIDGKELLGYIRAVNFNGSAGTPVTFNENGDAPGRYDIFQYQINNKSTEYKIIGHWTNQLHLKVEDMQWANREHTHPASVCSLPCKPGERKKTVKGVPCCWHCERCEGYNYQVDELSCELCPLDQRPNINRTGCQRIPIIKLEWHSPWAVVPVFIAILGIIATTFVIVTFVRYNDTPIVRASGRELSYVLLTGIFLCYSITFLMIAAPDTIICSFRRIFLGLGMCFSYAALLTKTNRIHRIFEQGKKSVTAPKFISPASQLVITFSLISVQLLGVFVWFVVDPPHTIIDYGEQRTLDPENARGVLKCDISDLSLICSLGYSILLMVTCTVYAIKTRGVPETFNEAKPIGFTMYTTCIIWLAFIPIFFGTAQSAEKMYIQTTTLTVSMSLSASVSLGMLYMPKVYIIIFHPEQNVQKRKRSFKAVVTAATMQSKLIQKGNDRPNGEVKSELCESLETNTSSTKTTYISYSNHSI

First: O=C(Cn1cc([N+](=O)[O-])cn1)N1CCc2ccccc21
Second: N#Cc1cc([N+](=O)[O-])cnc1Nc1ccccc1
The z-score of the first is higher: 0.0712 for the first, -0.521 for the second.

First: O=C(c1cccs1)c1cn(CC(=O)N2CCc3ccccc3C2)c2ccccc12
Second: c1ccc(CNc2nc(-c3cccs3)nc3ccccc23)cc1
The z-score of the first is lower: -0.134 for the first, 0.32 for the second.

First: COc1ccc(N2CCN(S(=O)(=O)c3cccc(C(F)(F)F)c3)CC2)cc1
Second: O=C(NCCCN1CCN(c2ccccc2)CC1)Nc1ccccc1C(F)(F)F
The z-score of the first is higher: -0.0298 for the first, -0.506 for the second.

Compared with CCn1c(SCc2ccccc2Cl)nc2ccccc21, CCn1c(SCc2nc3sc(C(=O)O)c(C)c3c(=O)[nH]2)nc2ccccc21 is lower in z-score: 0.866 for the first, -0.449 for the second.

First: CN(/N=C/c1cccnc1)c1cnn(-c2ccc(F)c(Cl)c2)c(=O)c1Cl
Second: O=C1C(=O)N(CNc2cccnc2)c2ccccc21
The z-score of the first is higher: -0.0102 for the first, -0.21 for the second.

First: COc1ccc(Cl)cc1C(=O)NNC(=S)NC(=O)c1cc(-c2ccccc2)nc2ccccc12
Second: COC(=O)c1cc(OC)c(OC)cc1NC(=O)c1cc(-c2ccccc2)nc2ccccc12
The z-score of the first is higher: 1.06 for the first, -0.917 for the second.

Compared with O=C(Nc1ccon1)c1cc(-c2ccccc2)nc2ccccc12, Cn1c(/C=N/NC(=O)c2ccccc2)nc2ccccc21 is higher in z-score: -1.67 for the first, 0.298 for the second.

Going from COC(=O)c1ccc(NC(=S)Nc2ccccc2)cc1 to C/C(=N\Nc1ccc(C(=O)O)cc1)c1nc2ccccc2n1C, the z-score falls from 0.0759 to -0.702.

First: O=C(O)c1cc(NCc2ccccc2C(F)(F)F)ccc1N1CCOCC1
Second: CC(Sc1nc(-c2ccccc2)cc(C(F)(F)F)n1)C(=O)N1CCOCC1 (stereo unspecified)
The z-score of the first is lower: -0.168 for the first, -0.153 for the second.

Going from COC(=O)c1c(NC(=O)c2cccs2)sc2c1CCC(C)C2 (stereo unspecified) to COCC(=O)Nc1sc2c(c1C(=O)OC)CCC(C)C2 (stereo unspecified), the z-score falls from -0.363 to -0.444.

Compared with COC(=O)c1c(NC(=O)c2ccccc2N(C)S(=O)(=O)c2ccccc2)sc2c1CCCC2, CCOC(=O)c1c(NC(=O)C2CCCN(S(=O)(=O)c3ccccc3)C2)sc2c1CCCC2 (stereo unspecified) is higher in z-score: -0.215 for the first, 0.269 for the second.

Going from COC(=O)c1c(NC(=O)CN2CCN(S(=O)(=O)c3ccccc3)CC2)sc2c1CCC(C)C2 (stereo unspecified) to COC(=O)c1ccc(Cl)c(NC(=O)CN2CCN(Cc3ccccc3)CC2)c1, the z-score rises from -0.486 to -0.236.

Going from CC(C)OC(=O)c1c(N)sc2c1CCCC2 to CC1CCc2c(sc(N)c2C(=O)OC(C)C)C1 (stereo unspecified), the z-score falls from 2.03 to 0.201.

Compared with CCOC(=O)c1c(NC2=NS(=O)(=O)c3ccccc32)sc2c1CCC(C)C2 (stereo unspecified), CCOC(=O)c1sc2nc(CSc3nc4ccccc4n3CC)[nH]c(=O)c2c1C is higher in z-score: 0.00913 for the first, 2.68 for the second.

Going from CNC(=O)c1c(N)sc2c1CCCCC2 to CC(=O)N1CN(C2CC(C)(C)NC(C)(C)C2)Cc2c1sc1c2CCCC1, the z-score rises from 0.209 to 0.426.

Compared with O=C(CSc1nnnn1-c1cccc(F)c1)Nc1nc2ccccc2s1, CCn1c(SCC(=O)Nc2nc(-c3ccccc3)cs2)nnc1-c1ccccc1O is lower in z-score: -0.0501 for the first, -0.347 for the second.

Going from CCOc1ccc(N2C(=O)c3ccccc3C2=O)cc1 to O=C1c2ccccc2C(O)N1c1ccc(Cl)cc1 (stereo unspecified), the z-score rises from -1.29 to -0.698.

Compared with CCOc1ccc2cc(S(=O)(=O)n3ccnc3C)ccc2c1, COc1ccc(OCC(=O)N/N=C(\C)c2ccc(-n3ccnc3)cc2)cc1 is lower in z-score: 0.917 for the first, -0.334 for the second.

Compared with COc1ccc([N+](=O)[O-])cc1NC(=O)C1CCCO1 (stereo unspecified), COC(=O)c1ccc(Cl)c(NC(=O)CN2CCOCC2)c1 is higher in z-score: -0.326 for the first, 0.185 for the second.

Compared with C=CCNC(=O)CSc1cc([N+](=O)[O-])cc(S(=O)(=O)Cc2ccccc2)c1, CCC(=O)Nc1cc2nn(-c3ccccc3)nc2cc1Cl is lower in z-score: 0.665 for the first, 0.0874 for the second.

Compared with Nc1nc(-c2cccnc2)nn1C(=O)c1ccco1, Cn1c(=O)c2[nH]c(-c3cccnc3)nc2n(C)c1=O is higher in z-score: 0.31 for the first, 0.366 for the second.

First: COc1cc(NC(=O)c2ccc(-c3ccc(Br)cc3)o2)ccc1NC(=O)C(C)C
Second: COc1ccccc1CC(=O)Nc1ccc(-c2noc(COc3ccc(Cl)c(C)c3)n2)cc1
The z-score of the first is higher: 0.116 for the first, -0.166 for the second.

Going from CCOC(=O)C(CC)Sc1nnc2c3cc(C)ccc3n(C)c2n1 (stereo unspecified) to CCOC(=O)C1=C(C)Nc2nc(SCc3cccnc3)nn2C1c1ccc(OC)cc1 (stereo unspecified), the z-score rises from -0.798 to 0.463.

Compared with COC(=O)Cc1c(C)nc2nc(-c3ccccc3)[nH]n2c1=O, COC(=O)Cc1c(C)nc2nc(-c3ccc(OC)cc3)[nH]n2c1=O is higher in z-score: -0.455 for the first, -0.0668 for the second.

First: COC(=O)Cc1c(C)nc2nc(-c3ccco3)[nH]n2c1=O
Second: COCCn1c(SCc2nc3sc(C(=O)OC)c(C)c3c(=O)[nH]2)nc2ccccc21
The z-score of the first is higher: 2.68 for the first, 0.877 for the second.

Compared with CC(C)c1ccc(/C=N/Nc2ccc(C(=O)O)cc2)cc1, C/C(=N\NC(=O)COc1ccc(C)cc1C(C)C)c1ccc(-n2ccnc2)cc1 is higher in z-score: -0.222 for the first, 2.53 for the second.

First: CNC(=S)N/N=C/c1ccc2c(c1)OCCO2
Second: C=C(C)CNC(=S)N/N=C/c1ccc(N2CCOCC2)cc1
The z-score of the first is higher: 0.205 for the first, 0.134 for the second.

Going from Cn1c(SCc2ccc(Br)cc2)nnc1-c1ccncc1 to COc1cccc(-c2nnc(SCc3nc4ccccc4s3)n2C)c1, the z-score falls from -0.143 to -0.34.

First: Cc1cccc(-c2cc3nc4c(c(N5CCC6(CC5)OCCO6)n3n2)CCCC4)c1
Second: COc1ccc2ncc(S(=O)(=O)c3ccccc3)c(N3CCC4(CC3)OCCO4)c2c1
The z-score of the first is higher: 0.391 for the first, -0.776 for the second.

Compared with CC1CN(Cc2ccccn2)CCC1=O (stereo unspecified), CC(=O)NC(Cc1ccccc1C)C(=O)NC1CCN(c2ncccc2[N+](=O)[O-])CC1 (stereo unspecified) is higher in z-score: -0.215 for the first, -0.207 for the second.

Going from O=C(NNC(=O)C1CCN(Cc2ccccc2)CC1)c1cccc(Cl)c1 to CN1CCN(CC(=O)Nc2c(C(=O)C3CC3)oc3ccccc23)CC1, the z-score falls from 0.0829 to -0.346.

First: CCOC(=O)c1cn(-c2ccccc2CO)c2c(F)c(F)c(F)cc2c1=O
Second: Cn1c(=O)c2c(ncn2CC(=O)OCC(=O)Nc2ccccc2Cl)n(C)c1=O
The z-score of the first is lower: -0.237 for the first, -0.159 for the second.

Compared with CN(C)CC(O)COc1cccc(OCC(O)CN(C)C)c1 (stereo unspecified), CN(C)CC(O)COc1ccc(-c2ccc(C#N)cc2)cc1 (stereo unspecified) is higher in z-score: -0.132 for the first, 2.48 for the second.

Going from CC1(C)NC(=O)N(CC(O)COc2ccc(-c3ccccc3)cc2)C1=O (stereo unspecified) to Cc1ccc(OCC(O)CN2C(=O)NC(C)(C)C2=O)cc1 (stereo unspecified), the z-score falls from -0.0166 to -0.38.

Going from N#Cc1ccc(-c2ccc(OCC(O)Cn3nnc4ccccc43)cc2)cc1 (stereo unspecified) to COc1ccc(/C=N/n2c(N)nc(-c3ccccc3)c2-c2ccccc2)cc1, the z-score falls from -0.106 to -0.377.

First: Cc1cc(C)c2c(N)c(C(=O)c3cccc(Cl)c3)sc2n1
Second: Cc1ccc(NC(=O)c2sc3nc4c(c(-c5ccco5)c3c2N)CCC4)cc1
The z-score of the first is higher: -0.231 for the first, -0.382 for the second.

Going from CCc1ccc(N/C(SC)=C(/C#N)C(N)=O)cc1 to Cc1ccc(CNC(=O)/C=C/c2c(Cl)cccc2Cl)cc1, the z-score falls from 0.119 to -0.641.

First: CCCCCCOC(=O)/C=C/c1c(C)[nH]c(=O)[nH]c1=O
Second: CCOC(=O)c1oc2ccc(OC)cc2c1NC(=O)CN1CCN(C)CC1
The z-score of the first is lower: -0.139 for the first, 0.148 for the second.

First: C/C(=N\NC(=O)COc1ccc(C(C)(C)C)cc1)c1ccc(-n2ccnc2)cc1
Second: C/C(=N\NC(=O)c1ccccc1)c1ccc(-n2ccnc2)cc1
The z-score of the first is lower: 0.123 for the first, 2.25 for the second.

Going from C/C(=N\NC(=O)c1ccc(C)cc1C)c1ccc(-n2ccnc2)cc1 to CNC(=S)N/N=C(\C)c1ccc(-n2ccnc2)cc1, the z-score falls from -0.0942 to -0.579.

Compared with Clc1cccc2sc(N3CCOCC3)nc12, CNC(=S)N/N=C(\C)c1ccc(N2CCOCC2)cc1 is higher in z-score: 0.0232 for the first, 0.456 for the second.

Compared with CN1CCN(S(=O)(=O)c2ccc(Br)s2)CC1, COC(=O)c1oc2ccc(Br)cc2c1NC(=O)CN1CCN(C)CC1 is higher in z-score: -0.0381 for the first, 2.22 for the second.

Compared with COC(=O)c1ccc(Cl)c(NC(=O)CN(c2ccc(OC)cc2)S(=O)(=O)c2ccccc2)c1, COC(=O)c1ccc(Cl)c(NC(=O)CN(c2ccc(OC)c(OC)c2)S(C)(=O)=O)c1 is higher in z-score: -0.285 for the first, 2.1 for the second.

Compared with COC(=O)c1ccc(Cl)c(NC(=O)CN(c2ccc3c(c2)OCO3)S(C)(=O)=O)c1, CCNC(=S)N/N=C(\C)c1ccc(N2CCOCC2)cc1 is lower in z-score: 0.625 for the first, 0.245 for the second.

Going from O=C(CSc1ncnc2c1oc1ccccc12)NCC1CCCO1 (stereo unspecified) to C/C(=N\Nc1nc2ccccc2[nH]1)c1ccc(Cl)s1, the z-score falls from -0.215 to -1.3.

Compared with C=C(C)CNC(=S)N/N=C(\C)c1ccc(-n2ccnc2)cc1, C=C(C)CNC(=S)N/N=C(\C)c1ccc(Cl)s1 is higher in z-score: -0.342 for the first, 2.26 for the second.

Going from CNC(=S)N/N=C(\C)c1ccc(C)c(C)c1 to CNC(=S)N/N=C(\C)c1ccc(C(C)(C)C)cc1, the z-score rises from 1.2 to 2.03.

Compared with CCNC(=S)N/N=C(\C)c1cccc([N+](=O)[O-])c1, CNC(=S)N/N=C(\C)c1cccc([N+](=O)[O-])c1 is lower in z-score: 0.559 for the first, -0.339 for the second.

For O=C(NC(=S)Nc1ccccc1)c1cc(-c2ccccc2)nc2ccccc12, the z-score was 9.35 (active).
With COC(=O)c1ccc(NC(=S)NC(=O)c2cc(-c3ccccc3)nc3ccccc23)cc1 the z-score was 8.36 (active).
In the case of CC1CCc2c(sc(NS(=O)(=O)c3ccccc3)c2C(=O)OC(C)C)C1 (stereo unspecified), the z-score is reported as 8.13 (active).
For CC(C)OC(=O)c1c(NS(=O)(=O)c2ccccc2)sc2c1CCCC2, the z-score was 12.3 (active).
COC(=O)c1c(NS(=O)(=O)c2ccc(C)cc2)sc2c1CCC(C)C2 (stereo unspecified) was tested, and the z-score was 7.28 (active).
CCOc1ccc(N2C(=O)c3ccccc3C2O)cc1 (stereo unspecified) was tested, and the z-score was 8.14 (active).
For CCC(=O)n1nc(-c2cccnc2)nc1NCc1ccc(OC)cc1, the z-score was -5.08 (active).
For COc1ccc(CNc2nc(-c3cccnc3)nn2C(=O)c2ccco2)cc1, the z-score was 9.48 (active).
For CNC(=S)N/N=C/c1ccc(C(C)C)cc1, the z-score was 3.01 (active).
For CC1CN(C2CC(C)(C)NC(C)(C)C2)CCC1=O (stereo unspecified), the z-score was 3.98 (active).
For CC1(C)NC(=O)N(CC(O)COc2ccc(-c3ccc(C#N)cc3)cc2)C1=O (stereo unspecified), the z-score was 5.36 (active).
With C/C(=N\NC(=O)c1ccccc1)c1nc2ccccc2n1C the z-score was 3.71 (active).
For COC(=O)c1ccc(Cl)c(NC(=O)CN2CCN(C)CC2)c1, the z-score was 4.17 (active).
For CNC(=S)N/N=C(\C)c1ccc(Cl)s1, the z-score was 3.13 (active).
For CCNC(=S)N/N=C(\C)c1ccc(Cl)s1, the z-score was 4.7 (active).
